These results are taken from PubChem BioAssay AID652115 (Broad Institute, 2013).

Values joined by “and” are separate entries in the source; they are usually repeats but may differ in a detail not shown here. Identical values can stand only once. About 3,800 (1.2%) of roughly 330,000 compounds were called active. The entries come from a sample that favours actives as a whole. Unmarked numbers belong to inactive results. Rule as the data show it: active = inhibition above about 15%; inconclusive = no clear call, values can overlap the other calls; inactive = below that.

The target of this test is NAD-dependent protein deacylase sirtuin-5, mitochondrial (Homo sapiens) (UniProt Q9NXA8). The test can be described thus: SIRT5 desuccinylase inhibitors, primary screen, biochemical, fluorescence imaging, single point, set 5 (AID 652115). The conditions noted are these: Purified SirT5, succinyl-peptide AMC, trypsin-coupled fluorescence; at 15 µM; stronger effect = higher value.
NAD-dependent protein deacylase sirtuin-5, mitochondrial (Homo sapiens), sequence (Q9NXA8 whole entry, looked up): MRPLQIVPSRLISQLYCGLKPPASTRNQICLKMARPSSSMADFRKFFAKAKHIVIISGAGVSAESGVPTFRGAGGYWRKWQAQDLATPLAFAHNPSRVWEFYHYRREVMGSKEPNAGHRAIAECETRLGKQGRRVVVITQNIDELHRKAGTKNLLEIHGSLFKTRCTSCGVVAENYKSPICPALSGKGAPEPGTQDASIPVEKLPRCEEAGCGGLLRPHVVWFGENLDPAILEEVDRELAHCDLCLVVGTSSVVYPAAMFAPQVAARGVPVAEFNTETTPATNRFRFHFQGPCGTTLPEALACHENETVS
Take `CCCNC(=O)C[C@H]1CC[C@@H]2[C@H](COC[C@H](O)CN2CC2CCCCC2)O1`: the inhibition – broadly, the relative decrease from the control value, in per cent – is -1.9%.
For `Cc1ccccc1-c1ccc(C2[C@@H]3CN(C(=O)C4CCCCC4)C[C@H]2N3)cc1` (stereo partly specified) the value was -6.18% and -1.65%.
For `Cc1noc(C)c1/C=N/Nc1ccc2ccccc2n1` the value was -4.8%; for `COC(=O)C(CC#Cc1ccc2c(c1)[C@]1(C(=O)N2)[C@H](c2ccccc2OCCO)N2[C@H](c3ccccc3)[C@H](c3ccccc3)OC(=O)[C@H]2[C@@H]1C(N)=O)C(=O)OC`, 19.5% (active); for `COC(=O)COc1cccc2c(=O)n(CC(=O)NCCc3ccc(OC)c(OC)c3)ccc12`, 15.1% (active).
In the case of `Cc1ccc(S(=O)(=O)N[C@@H]2CC[C@@H](CC(=O)O)O[C@@H]2CO)cc1`, the inhibition was 1%.
`CCCN(C)C[C@H]1Oc2cc(-c3ccc(C)cc3)ccc2S(=O)(=O)N([C@H](C)CO)C[C@H]1C`: the inhibition is 1.13%.
In the case of `CCS(=O)(=O)N1CC(=O)N2[C@H](CO)[C@@H](c3ccc(C#Cc4cccc(F)c4)cc3)[C@@H]2C1` it was -0.525%; in that of `CCC(=O)Nc1ccc2c(c1)C(=O)N(C)[C@H]1CC[C@H](CC(=O)NCC3CCCCC3)O[C@H]1CO2`, -3.85%.
For `COc1cccc(-c2cnc3c(c2)C(=O)N([C@@H](C)CO)C[C@H](C)[C@H](CN(C)C(C)=O)O3)c1` the value was 2.24%.
As for `CCC(=O)N1C[C@@H](C)[C@H](OC)CN(C)C(=O)c2ccc(NC(=O)c3ccc(F)cc3)cc2OC[C@@H]1C`, the inhibition is -5.95%.
In the case of `O=c1ccc2c(-c3ccccc3S(=O)(=O)O)c3ccc(O)c(O)c3oc-2c1O` it was 15.8% (active); in that of `O=C(C[C@@H]1CC[C@@H](NS(=O)(=O)c2ccc(F)cc2)[C@H](CO)O1)NCc1ccc(Cl)c(Cl)c1`, -7.51%; in that of `COCC(=O)N1CC(=O)N2[C@H](CO)[C@@H](c3ccc(C#CC4CCCCC4)cc3)[C@@H]2C1`, -3.9%.
Take `C[C@@H]1CN([C@@H](C)CO)C(=O)c2cc(C#CC3CCCCC3)cnc2O[C@H]1CN(C)S(=O)(=O)c1ccccc1`: the inhibition was 17.9% (active).
For `O=[N+]([O-])c1ccc2oc(-c3cccc(O)c3)nc2c1` the value was 18.3% (active); for `O=C(C[C@@H]1C[C@H]2c3cc(NC(=O)C4CCC4)ccc3O[C@H]2[C@@H](CO)O1)NCc1ccc2c(c1)OCO2`, 5.03%.
For `O=C1c2ccccc2NC(c2ccc(-c3cccc(Cl)c3)o2)N1O` (stereo unspecified) the value was 1.64%; for `CCCC(=O)Nc1ccc2c(c1)C(=O)N(C)C[C@H](OC)[C@@H](C)CN(C(C)=O)[C@H](C)CO2`, 0.113%.
In the case of `Cc1ccc(-c2cnc3c(c2)C(=O)N([C@H](C)CO)C[C@H](C)[C@@H](CN(C)C(=O)c2cccc(F)c2)O3)cc1` it was -11.3%.
On to `C[C@H](CO)N1C[C@H](C)[C@@H](CN(C)S(=O)(=O)c2ccccc2)Oc2ccc(NC(=O)Nc3ccc(F)cc3)cc2CC1=O`, for which the inhibition is 3.49%.
For the molecule `Cc1cccc(S(=O)(=O)N2C[C@@H]3[C@H](c4ccccc42)[C@@H](CO)N3C(=O)c2ccccc2)c1`, the inhibition was 2.62%.
In the case of `CO[C@@H]1CC[C@H]2CCN(C)C(=O)[C@@H](C)CN(C)C(=O)c3cccc(C#N)c3OC[C@@H]1O2` it was -2.44%.
Consider `CCOC(=O)[C@]12CCCC=C1N(CCC1=CCCCC1)C(=O)[C@H](CC(=O)N1CCCCC1)C2`, for which the inhibition was -0.497%.
In the case of `C[C@H](CO)N1C[C@H](C)[C@@H](CN(C)Cc2ccc(C(=O)O)cc2)Oc2ccc(NC(=O)Cn3cnnn3)cc2CC1=O` it was 0.832%.
For `CCCNC(=O)N1C[C@H](O)COC[C@H]2O[C@@H](CC(=O)NCc3ccncn3)CC[C@@H]21` the value was 0.03%; for `C[C@H]1CN([C@@H](C)CO)S(=O)(=O)c2ccc(C3=CCCC3)cc2O[C@@H]1CN(C)Cc1ccccc1`, 24.3% (active); for `Cc1cnc(C)c(N2CCN(C(=O)C3CCC(=O)N(CCc4cccc(F)c4)C3)CC2)n1` (stereo unspecified), -3.12%.
For `O=C(N[C@H]1C=C[C@@H](CC(=O)N2CCN(c3ccccc3)CC2)O[C@@H]1CO)c1ccncc1` the value was -0.959%.
Take `O=C(Cc1ccccn1)NCC[C@H]1CC[C@@H](NS(=O)(=O)c2ccc(F)cc2)[C@H](CO)O1`: the inhibition is -3.9%.
For `Cc1ccc(NC(=O)Cc2nnc(SCC(=O)Nc3nncs3)n2C)cc1` the value was 17.8% (active); for `COc1ccc2c3c(n(C)c2c1)[C@@H](CO)N(CC1CC1)CC31CN(C(=O)c2cccc(F)c2)C1`, 1.38%; for `COc1cccc(C#Cc2cnc3c(c2)C(=O)N([C@H](C)CO)C[C@@H](C)[C@@H](CN(C)C(=O)C2CCC2)O3)c1`, 0.234%.
In the case of `C[C@@H]1CCCCO[C@@H](CN(C)Cc2ccc3c(c2)OCO3)[C@@H](C)CN([C@@H](C)CO)C(=O)c2cc(NC(=O)Nc3ccccc3)ccc2O1` it was 0.341%; in that of `CC(C)NC(=O)N(C)C[C@@H]1Oc2ccc(NC(=O)C3CC3)cc2C(=O)N([C@@H](C)CO)C[C@H]1C`, 0.185%.
For `C[C@@H]1CCCCO[C@H](CN(C)Cc2ccc(C(F)(F)F)cc2)[C@@H](C)CN([C@@H](C)CO)C(=O)c2cc(NC(=O)c3ccncc3)ccc2O1` the value was 15.9% (active); for `CC(C)CN(C(=O)c1cccc(S(=O)(=O)N2CCCCC2)c1)C1CCS(=O)(=O)C1` (stereo unspecified), -1.89%; for `C/C=C/c1cnc2c(c1)C(=O)N([C@@H](C)CO)C[C@@H](C)[C@H](CN(C)Cc1cncnc1)O2`, -2.68%.
Consider `CN1C(=O)c2cc(NS(=O)(=O)c3ccc(Cl)cc3)ccc2OC[C@@H]2O[C@H](CC(=O)O)CC[C@@H]21`, for which the inhibition is -0.474%.
For `O=C(C[C@@H]1CC[C@@H]2[C@H](COC[C@@H](O)CN2Cc2ccc(Cl)cc2)O1)NCc1ccccc1Cl` the value was -1.3%; for `COc1ccc(S(=O)(=O)N(C)C[C@H]2OCCCC[C@@H](C)Oc3ccc(NS(=O)(=O)c4ccc(C)cc4)cc3C(=O)N([C@@H](C)CO)C[C@@H]2C)cc1`, 21.4% (active).
Take `CO[C@H]1O[C@H](CO)[C@@H](OC(=O)Nc2ccccc2)[C@H](OC(=O)Nc2ccc3c(c2)OCO3)[C@H]1OC(=O)Nc1ccc2c(c1)OCO2`: the inhibition is 2.4%.
For `C[C@H]1CN([C@@H](C)CO)C(=O)Cc2cc(NC(=O)Cn3cnnn3)ccc2O[C@@H]1CN(C)Cc1ccc(-c2ccccc2)cc1` the value was 4.01%.
For `COc1cccc(/C=N/Nc2ccc(S(=O)(=O)Nc3ccccc3C(=O)O)cc2[N+](=O)[O-])c1O` the value was 19% (active).
For the molecule `C=C(C)COc1ccc(-c2nc(N)ncc2-c2ccccc2OC)c(O)c1`, the inhibition is -0.166%.
For `O=C(Nc1cc(F)ccc1F)N[C@H]1CC[C@@H](CCn2cc(C3CCCC3)nn2)O[C@@H]1CO` the value was -0.428%; for `C/C=C/c1ccc2c(c1)O[C@@H](CN(C)S(=O)(=O)c1ccc(F)cc1)[C@@H](C)CN([C@H](C)CO)S2(=O)=O`, 7.93%.
For `Cc1noc(C)c1NC(=O)N[C@@H]1C=C[C@@H](CC(=O)Nc2ccccc2)O[C@H]1CO` the value was 32.2% (active); for `C[C@H](CO)N1C[C@H](C)[C@H](CN(C)C(=O)c2cccnc2)Oc2ncc(C3=CCCC3)cc2C1=O`, -8.88%; for `COCCCNC(=O)[C@@]1(C)c2ccccc2C(=O)N(Cc2ccc(OC(F)(F)F)cc2)[C@H]1c1ccc(CO)cc1`, 0.166%.
Turning to `CCCNC(=O)N1[C@@H]2c3ccc(-c4ccccc4OC)c(=O)n3C[C@H]1[C@H](CO)[C@H]2C(=O)N(C)C`, the inhibition is -22.3%.
For `COc1ccc(OC)c(CN2CCN(C(=O)CNC(=O)c3cc(C)cc(C)c3)CC2)c1` the value was -1.91%.
In the case of `CCCC#Cc1ccc([C@H]2[C@@H](CO)N3CCCCN(S(=O)(=O)Cc4ccccc4)C[C@H]23)cc1` it was 37.3% (active).
Turning to `CNC(=O)c1ccc2nc(NC(C)=O)sc2c1`, the inhibition was 17.4% (active).
In the case of `COCC#Cc1cnc2c(c1)C(=O)N([C@H](C)CO)C[C@H](C)[C@H](CN(C)C(=O)Nc1ccccc1OC)O2` it was 3.78%; in that of `COCOCCn1cc(CN2CCS(=O)(=O)N(Cc3ccc(-c4cccc(N(C)C)c4)cc3)C(CC(C)C)C2=O)nn1` (stereo unspecified), -0.197%; in that of `O=C(C[C@H]1CC[C@@H]2[C@H](COC[C@H](O)CN2S(=O)(=O)c2ccc(F)cc2)O1)NCCN1CCCCC1`, -1.86%.
Turning to `Cc1cc([N+](=O)[O-])ccc1NC1CCCC1`, the inhibition is 21.2% (active).
In the case of `C/C=C/c1ccc(C2[C@H]3CNC[C@@H]2N3Cc2cccc(OC)c2)cc1` (stereo partly specified) it was -2.37% and 0.748%; in that of `C[C@H]1CN([C@@H](C)CO)C(=O)c2cc(-c3cccc(F)c3)cnc2O[C@@H]1CN(C)S(C)(=O)=O`, 0.285% and -8.78%; in that of `CCCC#Cc1ccc([C@@H]2[C@@H](CO)N3C(=O)CN(C(=O)Nc4cccc(F)c4)C[C@H]23)cc1`, 6.12%.
In the case of `Cc1cc([N+](=O)[O-])ccc1NS(=O)(=O)c1ccccc1` it was 4.53%; in that of `CCNC(=O)C[C@@H]1CC[C@@H]2[C@H](COc3ccc(NC(=O)Nc4cccc(C)c4)cc3C(=O)N2C)O1`, -1.08%.
For `Cc1ccc(S(=O)(=O)N(C)C[C@@H]2Oc3ccc(N(C)C)cc3C(=O)N([C@@H](C)CO)C[C@H]2C)cc1` the value was -7.63%; for `C[C@@H]1CN([C@H](C)CO)C(=O)c2cc(NS(=O)(=O)c3cccs3)ccc2O[C@@H]1CN(C)Cc1ccc(C(F)(F)F)cc1`, 2.33%.
`C[C@@H]1CN([C@H](C)CO)C(=O)c2cc(NS(=O)(=O)c3ccc(F)cc3)ccc2O[C@H]1CN(C)Cc1ccncc1`: the inhibition was -0.686%.
For `C[C@@H]1CN([C@@H](C)CO)C(=O)c2cccc(NC(=O)c3cnccn3)c2O[C@H]1CN(C)Cc1ccc(-c2ccccc2)cc1` the value was -1.19%; for `CN(C)CC(=O)Nc1ccc2c(c1)[C@@H]1C[C@H](CC(=O)NCc3ccc(Cl)cc3)O[C@@H](CO)[C@@H]1O2`, 4.86%.
For `C[C@@H]1CN([C@H](C)CO)C(=O)c2cc(-c3cccc(F)c3)cnc2O[C@@H]1CN(C)C` the value was 21.7% (active); for `C=CCOc1cccc(C2C(C(=O)c3ccc(C)o3)=C(O)C(=O)N2c2nnc(C)s2)c1` (stereo unspecified), -0.578%.
In the case of `COc1ccccc1-n1c(SCC(=O)Nc2cccc(C(=O)O)c2)nnc1-c1ccccc1O` it was 3.18%.
